Several values for one entry are separate records, joined by “and”; a condition that tells them apart may be missing. Equal values may be shown once. Activity calls are given as the source filed them. Unless noted, no rule for the calls is given here.
Columns and labels:
[1] = A549 cell viability effects, profiling panel, calcein-AM fluorescence, 48 h, basal (AID 1162); conditions: higher = more signal; also: test concentration not given here
[2] = adipocyte viability effects, profiling panel, cell-based, 3T3-L1 adipocytes, calcein-AM fluorescence, 48 h, basal (AID 1163); conditions: 3T3-L1 adipocytes viability, higher = more signal; also: test concentration not given here
[3] = HepG2 cell viability effects, profiling panel, calcein-AM fluorescence, 48 h, basal (AID 1164); conditions: higher = more signal; also: test concentration not given here
[4] = MM1S cell viability effects, profiling panel, calcein-AM fluorescence, 48 h, basal (AID 1165); conditions: higher = more signal;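 also: viability of MM1S multiple myeloma cells under basal unstimulated conditions; test concentration not given here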
[5] = basal RPMI8226 viability, no added stimulus, profiling panel, cell-based, calcein-AM fluorescence, 48 h, PK04 Diversity Set (AID 1166); conditions: higher = more signal; RPMI8226 myeloma viability, calcein-AM fluorescence, 48 h unless noted;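 also: cells grown under basal conditions without added stimulus; test concentration not given here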
[6] = basal HepG2 mitochondrial membrane potential changes, profiling panel, cell-based, JC-1 fluorescence, 24 h, 100 nL compound (AID 1167); conditions: higher = more signal; also: test concentration not given here
[7] = basal 3T3-L1 adipocyte mitochondrial potential changes, profiling panel, cell-based, JC-1 fluorescence, 3T3-L1 adipocytes, 24 h, 100 nL compound (AID 1168); conditions: JC-1 mitochondrial fluorescence; higher = more signal, called active from +8 up or from −8 down unless noted; also: test concentration not given here
[8] = basal RPMI8226 mitochondrial membrane potential changes, profiling panel, cell-based, JC-1 fluorescence, 24 h, 100 nL compound (AID 1169); conditions: higher = more signal; RPMI8226 myeloma, JC-1 mitochondrial potential fluorescence, 24 h unless noted; also: test concentration not given here
[9] = basal MM1S mitochondrial membrane potential changes, profiling panel, cell-based, JC-1 fluorescence, 24 h, 100 nL compound (AID 1170); conditions: higher = more signal; also: test concentration not given here
[10] = A549 lung cancer cell viability effects, profiling panel, resazurin fluorescence, 24 h, PK04 Diversity Set (AID 1171); conditions: higher = more signal, called active from +8 up or from −8 down unless noted; also: test concentration not given here
[11] = HepG2 liver cancer cell viability effects, profiling panel, resazurin fluorescence, 24 h, PK04 Diversity Set (AID 1172); conditions: higher = more signal; also: test concentration not given here
[12] = basal S. cerevisiae growth modulation, no modifier, primary screen, OD600, strain BY4716, 24 h, basal condition (AID 1173); conditions: OD600, 24 h; higher = more signal, called active from +8 up or from −8 down unless noted
[13] = MM1S myeloma cell viability, profiling panel, resazurin fluorescence, basal, 24 h, PK04 Diversity Set (AID 1174); conditions: higher = more signal, called active from +8 up or from −8 down unless noted;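 also: MM1S multiple myeloma cell line; test concentration not given here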
[14] = biological target: Dihydroorotate dehydrogenase (quinone), mitochondrial (Plasmodium falciparum (isolate 3D7)) (UniProt Q08210); assay: PfDHODH enzyme inhibitors, primary screen, biochemical, C-terminal His tag, absorbance 600 nm (AID 1175); conditions: DCIP absorbance 600 nm; higher = more signal, called active from +8 up or from −8 down unless noted;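 also: recombinant parasite enzyme with a five histidine tag at its C terminus; test concentration not given here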
Chain of Dihydroorotate dehydrogenase (quinone), mitochondrial (Plasmodium falciparum (isolate 3D7)) (Q08210 whole entry, looked up): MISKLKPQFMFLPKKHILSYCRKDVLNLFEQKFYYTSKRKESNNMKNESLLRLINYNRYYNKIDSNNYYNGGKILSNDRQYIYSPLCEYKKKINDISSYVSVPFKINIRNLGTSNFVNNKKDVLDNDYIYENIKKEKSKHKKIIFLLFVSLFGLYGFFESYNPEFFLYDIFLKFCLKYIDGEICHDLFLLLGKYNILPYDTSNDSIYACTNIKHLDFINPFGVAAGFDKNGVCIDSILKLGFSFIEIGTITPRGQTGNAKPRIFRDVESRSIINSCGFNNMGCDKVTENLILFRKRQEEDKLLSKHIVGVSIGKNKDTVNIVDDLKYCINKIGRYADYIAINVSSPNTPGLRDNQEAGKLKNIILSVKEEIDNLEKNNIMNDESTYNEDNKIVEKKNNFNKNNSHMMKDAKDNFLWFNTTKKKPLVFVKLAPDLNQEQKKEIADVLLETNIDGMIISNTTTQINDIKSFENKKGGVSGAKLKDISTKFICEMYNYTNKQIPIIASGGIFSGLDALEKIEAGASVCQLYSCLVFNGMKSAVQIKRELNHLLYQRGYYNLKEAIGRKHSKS

[15] = P. aeruginosa biofilm formation inhibitors, primary screen, strain PAO1, LB-PBS medium, absorbance 600 nm (AID 1176); also: test concentration not given here; conditions: P. aeruginosa PAO1 growth/biofilm, A600, 12 h; higher = more signal
[16] = S. cerevisiae RM11-1a growth modifiers, primary screen, strain RM11-1a, OD600, basal, 24 h (AID 1177); conditions: OD600, 24 h; higher = more signal, called active from +8 up or from −8 down unless noted;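 also: cultures grown under basal conditions with no added stressor; test concentration not given here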
[17] = E. coli acrAB mutant growth effects, primary screen, E. coli filamentation inducers, strain DRC39, OD650, 24 h (AID 1178); conditions: higher = more signal, called active from +8 up or from −8 down unless noted;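 also: growth measured as culture turbidity by optical density at 650 nm; test concentration not given here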
[18] = E. coli acrAB mutant growth effects, primary screen, E. coli filamentation inducers, strain DRC39, OD650, 48 h (AID 1179);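 also: screen aims at cell division blockers that make cells filament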; conditions: E. coli DRC39 delta-acrAB growth, higher = more signal, called active from +8 up or from −8 down unless noted
[19] = RPMI8226 myeloma cell viability, profiling panel, resazurin fluorescence, basal, 24 h, PK04 Diversity Set (AID 1180); conditions: higher = more signal; RPMI8226 viability, resazurin fluorescence, 24 h unless noted;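 also: RPMI8826 multiple myeloma cell line at 5000 cells per well; test concentration not given here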
[20] = biological target: E3 ubiquitin-protein ligase XIAP (Homo sapiens) (UniProt P98170); assay: XIAP binders, primary screen, biophysical, small-molecule microarray, fluorescence 635 nm (AID 1181); conditions: small-molecule microarray binding, higher = more signal;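 also: score merges 667 nm emission and signal to noise over triplicate slides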
Chain of E3 ubiquitin-protein ligase XIAP (Homo sapiens) (P98170 whole entry, looked up): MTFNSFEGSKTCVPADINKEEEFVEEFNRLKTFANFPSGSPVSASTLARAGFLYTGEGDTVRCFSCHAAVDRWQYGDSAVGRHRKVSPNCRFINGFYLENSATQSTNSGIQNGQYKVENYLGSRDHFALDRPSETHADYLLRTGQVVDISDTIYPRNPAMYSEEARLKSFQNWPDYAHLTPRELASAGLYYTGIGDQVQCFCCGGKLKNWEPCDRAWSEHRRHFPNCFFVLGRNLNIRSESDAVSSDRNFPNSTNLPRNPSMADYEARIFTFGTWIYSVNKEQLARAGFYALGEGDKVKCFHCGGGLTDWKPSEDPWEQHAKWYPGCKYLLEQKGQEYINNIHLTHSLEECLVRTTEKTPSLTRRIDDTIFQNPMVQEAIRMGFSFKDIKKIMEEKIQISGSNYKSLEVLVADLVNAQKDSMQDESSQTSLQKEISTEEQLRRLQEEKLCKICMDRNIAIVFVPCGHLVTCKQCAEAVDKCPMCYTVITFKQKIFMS

Structure (SMILES)	z-score [1]	z-score [2]	z-score [3]	z-score [4]	z-score [5]	z-score [6]	z-score [7]	z-score [8]	z-score [9]	z-score [10]	z-score [11]	z-score [12]	z-score [13]	composite z-score [14]	z-score [15]	z-score [16]	z-score [17]	z-score [18]	z-score [19]	composite z-score [20]
CCCC=C(CCC)[C@@H](NP(=O)(c1ccccc1)c1ccccc1)c1ccccc1	-0.0868	-0.298	0.559	-0.687	-1.27	-1.95	0.21 (inactive)	0.368	-1.5	1.82 (inactive)	2.47	1.4 (inactive)	1.16 (inactive)	0.0585 (inactive)	0.0944 (inactive)	-0.903 (inactive)	-0.486 (inactive)	-0.236 (inactive)	1.3	0.0205
O=P(c1ccccc1)(c1ccccc1)N1CC2(CC2)CC(O)(c2ccccc2)C1 (stereo not given)	-1.76	-0.388	-1.15	-0.183	-0.475	-0.846	-0.654 (inactive)	0.232	-0.372	-0.488 (inactive)	-0.561	0.12 (inactive)	-1.03 (inactive)	-0.001 (inactive)	0.315 (inactive)	0.445 (inactive)	-0.32 (inactive)	0.158 (inactive)	-1.22	0.143
CC1N(P(=O)(c2ccccc2)c2ccccc2)CC(O)(c2ccccc2)CC12CC2 (stereo not given)	-1.2 and -1.31	-0.216 and -0.899	-1.5 and -1.05	-0.187 and -0.545	-1.7 and -1.4	-0.722 and -1.02	-1.04 (inactive) and -1.11 (inactive)	0.655 and -0.4	-0.307 and -0.694	0.146 (inactive) and 1.49 (inactive)	-0.964 and 0.138	2.47 (inactive) and 0.135 (inactive)	-1.13 (inactive) and -0.22 (inactive)	0.296 (inactive) and -0.264 (inactive)	0.495 (inactive) and 0.178 (inactive)	1.23 (inactive) and -0.154 (inactive)	-0.611 (inactive) and -0.406 (inactive)	0.0506 (inactive) and -0.0402 (inactive)	-1.54 and 0.553	-0.193 and -0.25
CN1CCC(c2ccc(CO)cc2)=CC1C1CC1 (stereo not given)	0.169	-0.228	0.061	-1.25	0.0447	-0.851	-0.625 (inactive)	0.604	-0.409	-0.374 (inactive)	-0.777	0.574 (inactive)	-0.55 (inactive)	-0.54 (inactive)	-0.247 (inactive)	-0.123 (inactive)	0.501 (inactive)	0.389 (inactive)	-0.869	0.284
COc1cc2c(cc1O)C(C)N(C)CC2 (stereo not given)	1.22	1.01	0.262	-0.853	0.456	0.0836	1.27 (inactive)	-0.663	1.07	0.115 (inactive)	-0.454	-0.709 (inactive)	0.412 (inactive)	-3.68 (inactive)	-0.227 (inactive)	-0.448 (inactive)	0.516 (inactive)	-0.385 (inactive)	0.566	-0.184
C=C(CC1(C(C)NP(=O)(c2ccccc2)c2ccccc2)CC1)c1ccccc1 (stereo not given)	-2.12	0.844	-1.07	-3.18	-4.71	-2.36	-0.793 (inactive)	-0.819	-0.133	2.93 (inactive)	0.901	-16.1 (active)	0.794 (inactive)	-0.626 (inactive)	1.38 (inactive)	-16 (active)	-0.628 (inactive)	-0.645 (inactive)	2	0.525
COC(=O)[C@H]1C(=O)c2ccccc2O[C@@](C(=O)OC)(c2ccccc2)[C@@H]1c1ccccc1	-0.513	-0.328	0.159	-1.16	-0.144	-0.598	-0.31 (inactive)	-0.203	0.271	-0.002 (inactive)	-0.515	-0.54 (inactive)	-0.0272 (inactive)	0.0983 (inactive)	-0.233 (inactive)	0.174 (inactive)	0.27 (inactive)	0.419 (inactive)	0.223	0.182
C[C@@H]1Cc2c(cnc3c2CN(C)CC3)CO1	0.298	0.288	-0.153	-1.39	0.089	0.389	0.284 (inactive)	-0.258	0.677	0.707 (inactive)	0.507	-0.583 (inactive)	0.335 (inactive)	-0.7 (inactive)	0.0008 (inactive)	-0.498 (inactive)	-0.151 (inactive)	0.0072 (inactive)	0.992	0.276
OCc1ccc(C2=CC(c3cccs3)N(Cc3cccc(OC(F)(F)F)c3)CC2)cc1 (stereo not given)	1.08	0.314	-0.65	-2.61	-0.633	-2.28	0.0997 (inactive)	-0.0311	0.518	0.439 (inactive)	-0.0049	-1.22 (inactive)	-0.126 (inactive)	-4.15 (inactive)	-0.223 (inactive)	-0.449 (inactive)	0.301 (inactive)	-0.544 (inactive)	0.341	-0.192
CCCc1cc2c(n1Cc1cccc(Cl)c1)C(C)C1CN(C(=O)c3ccccc3)C(C)(C(=O)OC)C21 (stereo not given)	-1.22	-0.278	0.101	-2.71	-4.69	1.4	-1.82 (inactive)	-0.795	-1.61	-0.474 (inactive)	-1.04	0.773 (inactive)	-1.7 (inactive)	-0.403 (inactive)	0.619 (inactive)	0.616 (inactive)	-0.423 (inactive)	-0.0676 (inactive)	-1.56	0.621
c1ccc(-c2cc3c(nc2-c2ccccc2)CCNC3)cc1	0.765	-0.106	0.246	0.195	0.145	0.506	-0.239 (inactive)	0.179	-0.0254	0.983 (inactive)	0.469	-0.0743 (inactive)	0.526 (inactive)	1.07 (inactive)	-0.0933 (inactive)	1.36 (inactive)	0.306 (inactive)	-0.29 (inactive)	0.938	-0.0344
COC(=O)NCC=Cc1nc(CCC=CC(=O)O[C@H]2CC3CC(=O)O[C@@H](C=CCC(C)C)C[C@@H]4CC[C@H](C)[C@@H](C[C@@H](OC)C[C@H](C2)O3)O4)co1	-1.61	-0.804	-1.29	-2.61	-2.97	0.49	0.249 (inactive)	-0.908	-2.54	-4.04 (inactive)	-1.05	-1.03 (inactive)	-2.04 (inactive)	-0.646 (inactive)	0.168 (inactive)	-0.659 (inactive)	0.523 (inactive)	0.666 (inactive)	-1.95	-0.102
CCCc1cc2c(n1Cc1ccc(C)cc1)C(C)C1CN(C(=O)c3ccccc3)C(C)(C(=O)OC)C21 (stereo not given)	0.345	-0.441	1.11	-2.84	-4.73	2.34	-0.268 (inactive)	0.00271	-1.59	-1.58 (inactive)	-0.492	-0.283 (inactive)	-1.04 (inactive)	-1.07 (inactive)	0.355 (inactive)	-0.654 (inactive)	0.103 (inactive)	0.357 (inactive)	-1.11	0.174
OCc1ccc(C2=CC(C3CC3)N(Cc3sc4ccccc4c3Cl)CC2)cc1 (stereo not given)	-1.09	0.656	-0.328	-3.17	-3.29	0.353	0.501 (inactive)	-0.913	-0.434	-0.497 (inactive)	-0.0351	-4.2 (inactive)	-1.43 (inactive)	-1.3 (inactive)	-0.411 (inactive)	1.76 (inactive)	-1.71 (inactive)	-1.33 (inactive)	-1.37	0.539
CN1CCC(c2ccc(CO)cc2)=CC1c1cccs1 (stereo not given)	0.368	-0.393	-0.153	-2.81	-0.157	-1.28	-0.581 (inactive)	0.554	-0.277	-0.103 (inactive)	-0.792	-1.01 (inactive)	-0.694 (inactive)	0.083 (inactive)	-0.329 (inactive)	1.13 (inactive)	-0.543 (inactive)	-0.447 (inactive)	-0.118	0.152
CCCc1cc2c(n1Cc1ccco1)C(C)C1CN(C(=O)c3ccccc3)C(C)(C(=O)OC)C21 (stereo not given)	-0.136	0.227	-0.369	-3.24	-2.66	2.35	-1.5 (inactive)	0.228	-1.53	-1.36 (inactive)	-1.24	-0.0767 (inactive)	-1.85 (inactive)	-0.455 (inactive)	1.9 (inactive)	0.264 (inactive)	-1.25 (inactive)	-0.951 (inactive)	-1.3	0.471

Source: PubChem BioAssay
